Shown are actives, neighbours in structure and some others; about 3.5% of the full set was active somewhere.
CHRM1 antagonist = human CHRM1 antagonism; P11229; CHO-K1 hM1, Fluo-8 calcium fluorescence, ACh EC80 antagonist; inhibition, % at 3 µM; 360,000 tested, 1.3% active;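 active = percent inhibition above its own plate's cutoff, namely the mean of that plate's compound wells plus 3 SD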;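 also: peak over basal fluorescence ratio during 140 s after agonist addition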
CHRM1 agonist = activates human CHRM1 receptor; CHO-K1 hM1, Fluo-8 calcium fluorescence, agonist mode; 0% DMSO, 100% acetylcholine EC100; 360,000 tested, 0.33% active; AID 588814; P11229; activation, % at 3 µM;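 active = activation above the run's mean compound activation plus 3 SD, cut at about 16% in these data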;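 also: peak over basal fluorescence ratio within a 140 s kinetic read after compound addition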
SKN-1 block = inhibitors of C. elegans SKN-1; C. elegans VP596 Pgst-4::GFP/RFP ratio, acrylamide-induced, 24 h; inhibition, % at 21.8 µM; 360,000 tested, 0.49% active; AID 624304;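 active = interference check ratio from 0.5 to 1.5 plus GFP to RFP signal ratio inhibition reaching or exceeding a fixed threshold, cut at about 30% in these data, passing the limit was not always enough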
Myeloid diff 2 = myeloid differentiation induction; ER-HoxA9 myeloid progenitors, lysozyme-GFP differentiation, flow cytometry; calls only at 10 µM; 360,000 tested, 1% active; AID 624256;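 active = normalized GFP-positive differentiation at or above the plate's own cutoff, the solvent-only control mean plus 3 SD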;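 also: cells exposed to compound for four days before flow analysis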
M1 PAM = positive allosteric modulators of human M1 muscarinic receptor. AID 588819. CHO-K1 hM1, Fluo-8 calcium fluorescence, ACh EC20; 0% = ACh EC20, 100% = maximal ACh. activation, % at 3 µM. P11229. 360,000 tested, 0.088% active; in the data active = activation above about 19%, passing the limit was not always enough
ATG4B inh = ATG4B (human) cysteine protease inhibition. Q9Y4P1. ATG4B cleavage of LC3-PLA2, NBD-HPC fluorescence, 1 h. inhibition, % at 8.33 µM. 340,000 tested, 0.51% active; in the data active = inhibition above about 40%
Target sequence (Q9Y4P1 whole entry, looked up): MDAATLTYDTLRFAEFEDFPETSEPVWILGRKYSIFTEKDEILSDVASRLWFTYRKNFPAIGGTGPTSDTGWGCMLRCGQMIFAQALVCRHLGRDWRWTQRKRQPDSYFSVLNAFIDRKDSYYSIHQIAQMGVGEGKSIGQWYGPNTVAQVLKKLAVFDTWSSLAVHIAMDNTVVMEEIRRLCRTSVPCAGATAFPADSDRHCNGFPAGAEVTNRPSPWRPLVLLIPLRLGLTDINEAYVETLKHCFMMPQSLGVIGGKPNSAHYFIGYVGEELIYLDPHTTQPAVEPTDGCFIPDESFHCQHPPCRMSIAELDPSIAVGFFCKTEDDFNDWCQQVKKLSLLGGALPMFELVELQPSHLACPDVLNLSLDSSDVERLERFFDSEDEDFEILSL
ATG4B conf = confirmation of human ATG4B inhibitors; shares compounds with ATG4B inh; ATG4B protease fluorescent substrate cleavage assay; inhibition, % at 8.33 µM; 320 tested, 92% active; AID 504757; in the data active = inhibition above about 39%
PLA2 ctr = inhibits human PLA2, flagging false ATG4B inhibitors. shares compounds with ATG4B inh. purified PLA2, NBD-C6-HPC fluorescence, 45 min. inhibition, % at 8.33 µM. 1,600 tested, 66% active. AID 588402; in the data active = inhibition above about 50%
Large screens that a line does not name were inactive (follow-up assays come after a bar, where shown).

Cc1cc(C)nc(-n2ncc3c2CC(c2ccccc2)CC3=O)n1 (centres undefined)	none
CCn1c(C(=O)N2CCc3ccccc3C2)cc2oc3ccccc3c21	ATG4B inh 43 | PLA2 ctr 72
Oc1nc(Nc2cccc(Cl)c2)sc1/C=C1\C=Nc2ccccc21	ATG4B inh 73 | PLA2 ctr 83
O=C(Nc1cc(S(=O)(=O)Nc2ccc(Cl)cc2)ccc1N1CCCCC1)c1ccc(F)cc1	ATG4B inh 42 | PLA2 ctr inactive
Fc1ccc(CNC(=S)NCc2ccccc2)cc1	ATG4B inh 43 | ATG4B conf 71 | PLA2 ctr inactive
CC1CCCCN1C(=O)c1ccc(CS(=O)(=O)Cc2ccccc2)cc1 (centres undefined)	none
O=S1(=O)c2ccc(Br)cc2N2CCC[C@H]2CN1Cc1ccccc1	Myeloid diff 2 inconclusive
CCc1sc(C(=O)N2CCN(C(=O)c3ccccc3)CC2)cc1C	none
CC(C)c1cccc(-c2csc(C(C)(O)c3ccncc3)n2)c1 (centres undefined)	none (no result: ATG4B inh)
Cc1ccccc1S(=O)(=O)Nc1nc2ccccc2nc1N1CCc2ccccc2C1	ATG4B inh 43.1 | ATG4B conf 62.0 | PLA2 ctr inactive
CC1(C(=O)NS(=O)(=O)c2cccc(Cl)c2)CCN1C(=O)CC1CCCC1 (centres undefined)	none (no result: ATG4B inh)
CCN(CC)c1ccc(C(=C2C=CC(=[N+](CC)CC)C=C2)c2ccc(N(CC)CC)cc2)cc1	CHRM1 antagonist 46, ATG4B inh 58 (no result: Myeloid diff 2) | PLA2 ctr 52
Cc1ccc(-c2nnc(Nc3ccc(CC(N)=O)cc3)c3ccccc23)cc1S(N)(=O)=O	ATG4B inh 88.0 | PLA2 ctr 88.6
Cc1cccc(NC(=O)C2CCN(S(=O)(=O)c3c(C)noc3/C=C/c3ccco3)CC2)n1	none
CCCOc1ccccc1NC(=O)/C=C/c1ccc(OC)c(S(=O)(=O)N2CCOCC2)c1	none (no result: ATG4B inh)
COc1ccc(NS(=O)(=O)c2ccc(C)c(C(=O)N3CCCCCCC3)c2)cc1	none
Cc1ccccc1NC(=O)n1ncc2cc(Cl)ccc21	none
O=C(Cn1ncc2c([nH]c3ccccc32)c1=O)NCCc1ccc(Cl)cc1	none
CC(C)(C)S(=O)N1Cc2cc(C(=O)NCc3ccc4c(c3)OCO4)nc(-c3cccc(-c4ccccc4)c3)c2[C@@H]1CCO (some centres undefined)	none (no result: ATG4B inh)
O=C(CCN1C(=O)c2ccc([N+](=O)[O-])cc2C1=O)Nc1cccc(O)c1	none
N#Cc1c(N2CCCC2)nc(N)c2c(N)nc(N3CCCC3)cc12	ATG4B inh 74 | ATG4B conf inactive | PLA2 ctr inactive
CC1(C)SC(=S)N(NC(=O)Nc2cccc3ccccc23)C1N(O)C(=O)Nc1ccccc1 (centres undefined)	ATG4B inh 45.7 | PLA2 ctr 58.3
Cc1sc2nc(C(C)C)nc(SCC(=O)N3c4ccccc4CC3C)c2c1C (centres undefined)	ATG4B inh 75.1 | PLA2 ctr 77.1
N#Cc1c(-c2ccccc2)cc(-c2ccccc2)nc1SCCC(=O)O	ATG4B inh 50.7 | PLA2 ctr 67.8
CCC[N+](CC#Cc1ccccc1)(CCC)CC(=O)OC	none
O=C(NNC(=S)NC(=O)c1ccco1)c1ccc(F)cc1	none
N#CCN1CCC2(O)CCCCC2C1c1ccc2c(c1)OCO2 (centres undefined)	none
COc1cc(C(=O)OCC(=O)N2CCC(C)CC2)cc2c1OCCO2	none
O=C(CCSCc1cccc(Cl)c1)NCCc1ccc(Cl)cc1	ATG4B inh 43.6 | PLA2 ctr inactive
CC(C)(C)c1cc(-c2csc(Nc3ccccc3)[n+]2Cc2ccc(C(=O)O)cc2)cc(C(C)(C)C)c1O	ATG4B inh 45.8 | PLA2 ctr 55.9
CC(C)c1[nH]nc2c1C(c1ccc(OC(=O)c3ccco3)cc1)C(C#N)=C(N)O2 (centres undefined)	ATG4B inh 83 | PLA2 ctr 84
O=C(C(O)c1ccc(Br)cc1)N1CCC(Nc2ccc3[nH]ncc3c2)CC1 (centres undefined)	none (no result: ATG4B inh)
Fc1ccc(C2CC(c3ccco3)=Nc3ccccc3S2)cc1 (centres undefined)	ATG4B inh 46 | PLA2 ctr 67

Screens from PubChem BioAssay.
